Only some compounds are listed: those with a hit (about 4% of all), similar ones and a draw of the others.
Mdm2-MdmX inh – inhibitors of human Mdm2/MdmX interaction. O15151+Q00987. SaOS-2 split-luciferase Mdm2/MdmX complementation, luminescence. inhibition, % at 8 µM. 330,000 compounds, 3% hits. AID 485346;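 active = inhibition of at least 50% at 8 µM in the primary screen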
Target sequence (O15151 whole entry, looked up): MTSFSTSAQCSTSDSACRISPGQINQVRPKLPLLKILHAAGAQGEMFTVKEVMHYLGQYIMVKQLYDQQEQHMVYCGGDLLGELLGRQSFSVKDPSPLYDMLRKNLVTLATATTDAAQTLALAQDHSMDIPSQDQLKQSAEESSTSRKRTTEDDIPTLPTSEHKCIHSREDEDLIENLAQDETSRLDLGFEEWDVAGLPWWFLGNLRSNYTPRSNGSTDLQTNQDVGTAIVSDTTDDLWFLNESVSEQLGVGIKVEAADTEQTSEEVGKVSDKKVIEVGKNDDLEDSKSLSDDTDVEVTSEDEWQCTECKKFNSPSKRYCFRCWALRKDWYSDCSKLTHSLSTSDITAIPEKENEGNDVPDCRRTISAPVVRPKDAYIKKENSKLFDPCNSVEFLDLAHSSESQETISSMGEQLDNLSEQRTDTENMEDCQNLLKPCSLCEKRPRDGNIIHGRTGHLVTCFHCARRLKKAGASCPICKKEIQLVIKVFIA
Target sequence (Q00987 whole entry, looked up): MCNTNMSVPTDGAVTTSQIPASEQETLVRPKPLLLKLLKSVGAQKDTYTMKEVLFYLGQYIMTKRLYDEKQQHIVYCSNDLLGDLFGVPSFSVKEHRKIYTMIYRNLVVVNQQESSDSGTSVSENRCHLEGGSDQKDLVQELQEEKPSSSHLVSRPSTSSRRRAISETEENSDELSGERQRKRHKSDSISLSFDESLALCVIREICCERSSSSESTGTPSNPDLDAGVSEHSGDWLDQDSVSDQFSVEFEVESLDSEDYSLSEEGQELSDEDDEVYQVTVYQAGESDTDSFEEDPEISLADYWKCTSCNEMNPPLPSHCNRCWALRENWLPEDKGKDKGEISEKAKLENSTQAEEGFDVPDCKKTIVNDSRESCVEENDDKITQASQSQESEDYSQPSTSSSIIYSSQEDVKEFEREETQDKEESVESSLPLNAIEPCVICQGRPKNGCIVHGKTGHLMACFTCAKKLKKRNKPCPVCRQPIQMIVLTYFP
Gli-Sufu antag – antagonists of Gli-Sufu signaling; Sufu-KO-LIGHT fibroblasts, Gli luciferase reporter luminescence; inhibition, % at 5 µM; 340,000 compounds, 0.74% hits;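 active = inhibition above about 55%, limit read from the data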;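 also: 0% = DMSO-treated cells and 100% = wells with medium but no cells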
Beta apoptosis – blocks beta cell apoptosis. INS-1E cytokine-induced death, ATP luminescence, 48 h; percent of positive-control rescue, neutral wells zero. protection from apoptosis, % (test concentration not listed). 300,000 compounds, 0.8% hits. AID 435005;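 active = Every replicate reaches about 75%, or at least half do and their mean reaches it too, limit read from the data; inconclusive = At least half of replicates reach the limit but their mean does not; inactive = Under half of replicates reach the limit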;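 also: 0% = cytokine-treated negative control wells and 100% = positive control rescue; higher means more ATP so stronger rescue from cytokine killing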
PAX8 reporter – PAX8 transcriptional activity inhibition | RMG-I TPO-luciferase reporter, SteadyGlo, 24 h | inhibition, % at 12.6 µM | 360,000 compounds, 1.2% hits | AID 652154;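 active = mean replicate inhibition at least 60% with every replicate also reaching 60%; inconclusive = only one of the two criteria is met; inactive = mean below 60% and not all replicates reaching 60%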;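 also: luciferase light reporting Pax8 driven TPO promoter activity; plate controls were median of neutral control wells for no effect and mitoxantrone controls for full effect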
CSC inhib – cancer stem cell inhibition; cancer stem cell-like cells viability, luminescence; 300,000 compounds, 1.1% hits; inhibition, % at 7.5 µM; in the data active = inhibition above about 75%; inconclusive = no clear call, values can overlap the other calls; tested in HMLE shEcad cells
Shn3 inh set2 – inhibitors of Schnurri-3 3'UTR reporter in osteoblasts. Clone20 osteoblast Shn3 3'UTR firefly luciferase, 24 h. inhibition, % at 12.5 µM. 360,000 compounds, 0.52% hits. AID 588674;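 active = mean inhibition of at least 75% with every replicate also reaching 75%; inconclusive = mean inhibition at least 75% but some replicate below; inactive = mean inhibition below 75%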;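 also: 0% = median of neutral control wells and 100% = pilot-screen positive control compound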
Mdm2 MdmX conf – confirmation of human Mdm2/MdmX interaction inhibitors | Mdm2-MdmX binding, luminescent assay | shares compounds with Mdm2-MdmX inh | 10,000 compounds, 55% hits | inhibition, % at 8 µM; in the data active = inhibition above about 40%
FLuc counter – inhibits full-length luciferase, flagging false Mdm2/MdmX hits; shares compounds with Mdm2-MdmX inh; SaOS-2 full-length luciferase counterscreen, luminescence; inhibition, % at 8 µM; 6,200 compounds, 77% hits; AID 504607;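 active = mean inhibition at 8 µM reaching about 37%, which flags the compound as non-specific, limit read from the data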;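 also: p53-null SaOS-2 cells with luciferase driven by a doxycycline-inducible promoter; compound on cells about two nights before reading with doxycycline added after day one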
The depositor's hits bear a star; ? = inconclusive; · = no result shown.

SMILES | Mdm2-MdmX inh | Gli-Sufu antag | Beta apoptosis | PAX8 reporter | CSC inhib | Shn3 inh set2 | Mdm2 MdmX conf | FLuc counter
CN1c2ccc(-c3ccc(F)cc3)cc2[C@H]2[C@H](CCN2C(=O)c2ccncc2)[C@@H]1CO | · | · | · | -7.5 | · | · | · | ·
CCN1[C@@H]2Cn3c(ccc(-c4ccccc4)c3=O)[C@H]1[C@@H](C(=O)NC1CCC1)[C@@H]2CO | · | · | · | -0.9 | · | · | · | ·
C#CC[N+]1(CC#Cc2ccccc2)CCCCC1 | 11.2 | 11.4 | -0.7 | 0.1 | -10.4 | 10.5 | · | ·
CN(C)/C=C1/Sc2ccccc2C1=O | -2.1 | 0.0 | 1.6 | 3.9 | 13.0 | -17.9 | · | ·
COc1ccc2c3c([nH]c2c1)[C@H](CO)N(C(=O)Nc1ccc(F)cc1)CC31CCN(S(C)(=O)=O)CC1 | · | · | · | 24.2 | · | · | · | ·
Cc1nnc(N/N=C/c2ccco2)n1N | 16.5 | -2.8 | -0.5 | -0.3 | 6.7 | 57.3 | · | ·
COc1cccc(N=Nc2ccc3cccnc3c2O)c1 | 90.8* | -5.0 | 90.3* | 49.6 | 90.0* | 89.6* | 90.4* | 22.6
Cc1cccc(OCC(=O)NCC(=O)N/N=C/c2cc(Br)cc(Br)c2O)c1 | 56.4* | 27.5 | 55.0 | -19.8 | 27.8 | 42.8 | 76.9* | 22.0
CC(C)Oc1ccc(C(CCN)C2CCCCC2)cc1 (stereo not drawn) | 88.3* | 12.1 | 90.6* | -5.8 | 30.9 | 76.8 | 42.5* | 65.4*
Cc1c(-c2ccccc2)oc2c(C(=O)N3CCN(c4ccc([N+](=O)[O-])cc4)CC3)cccc2c1=O | 66.8* | -1.5 | 0.2 | -9.2 | · | 26.0 | 77.4* | 50.8*
C[C@@H]1CN([C@H](C)CO)C(=O)c2cc(N(C)C)ccc2O[C@@H](C)CCCCO[C@H]1CN(C)C(=O)Nc1ccc2c(c1)OCO2 | · | · | · | 3.7 | · | · | · | ·
CCc1ccc(OCC(=O)NC(NC(=S)Nc2ccc(Cl)cc2)C(Cl)(Cl)Cl)cc1 (stereo not drawn) | 84.3* | 4.6 | 23.1 | 81.8* | 4.1 | 86.3* | 92.1* | 22.0
O=C(/C=C/NNC(=O)c1ccccc1O)c1ccccc1 | 56.7* | -10.3 | 5.1 | 16.1 | 18.1 | -18.9 | 12.8 | ·
CN(C)CCCN(Cc1cc2cc3c(cc2[nH]c1=O)OCO3)C(=S)Nc1cccc(Cl)c1 | 58.9* | 39.8 | -6.1 | 10.5 | · | -7.2 | 29.2 | ·
COc1cc(C(=O)NCCCCCCNC(=O)c2cc(OC)c(OC)c(OC)c2)cc(OC)c1OC | 52.4* | · | -0.7 | -7.1 | -12.7 | -5.2 | 37.9 | ·
CCSC1(SCC)N=C(N)C2(C#N)C(c3ccc(OC)c(OC)c3OC)C12C#N (stereo not drawn) | 68.5* | 8.8 | -6.0 | · | -5.7 | -19.6 | 49.8* | 17.4
COc1ccc(OC)c(S(=O)(=O)Nc2ccc(-c3ccc4nnc(C)n4n3)cc2)c1 | 51.1* | 3.3 | -1.1 | 9.6 | 29.4 | 31.1 | 61.0* | 65.1*
CC(C)(C)[S@](=O)N1Cc2cc(C(=O)NCc3ccc4c(c3)OCO4)nc(-c3cccc(-c4ccncc4)c3)c2[C@@H]1CCO | · | · | · | 15.8 | · | · | · | ·
COc1cc(NS(=O)(=O)c2ccc(N/C=C(\C#N)c3nc4cc(Cl)ccc4o3)cc2)nc(OC)n1 | 54.0* | 34.0 | 22.5 | · | 94.7* | 7.7 | 43.5* | 35.2
O=C(/C=C/c1ccco1)NC(=S)Nc1ccc(N2CCCC2)cc1 | 61.0* | -8.2 | -1.7 | 22.1 | 66.6 | -11.0 | 61.9* | 52.2*
CCN(CC)S(=O)(=O)c1cccc(NC(=O)Nc2cccc(C(F)(F)F)c2)c1 | 68.1* | 23.7 | 112.1* | 102.0* | 102.9* | 65.3 | 93.2* | 52.1*
C#CCn1c(=NC(=O)c2ccc(Cl)s2)sc2cccc(OC)c21 | 22.7 | -26.4 | 43.0 | -16.1 | 14.1 | 10.0 | · | ·
C[C@@H]1CN([C@@H](C)CO)C(=O)Cc2cc(NC(=O)Cc3cn(C)c4ccccc34)ccc2O[C@H]1CN(C)C(=O)Nc1ccc2c(c1)OCO2 | · | · | · | -8.6 | · | · | · | ·
CN(C)S(=O)(=O)c1cc(NC(=O)c2cc(=O)c3ccccc3o2)ccc1Cl | -6.0 | 4.0 | 3.3 | -84.1 | 5.6 | -23.2 | · | ·
CCc1cnc(N2[C@H](C#N)[C@@H](c3ccc(-c4cccc(F)c4)cc3)[C@H]2CO)s1 | · | · | · | -29.3 | · | · | · | ·
SMILES | Mdm2-MdmX inh | Gli-Sufu antag | Beta apoptosis | PAX8 reporter | CSC inhib | Shn3 inh set2 | Mdm2 MdmX conf | FLuc counter
CCN(CC)CCCNC(=O)c1cc(-c2ccccc2)c(N2CCCCC2)s1 | 75.5* | -0.3 | 19.6 | 0.3 | 83.2* | -8.1 | 54.5* | 66.1*
CCOC(=O)c1cnc(SCC(=O)Nc2sc(C)c(C)c2C#N)nc1N | 72.2* | 8.4 | · | -14.6 | -5.1 | 15.2 | 7.0 | ·
COc1ccc(C(=O)Nc2cccc(/C(C)=N/NC(=O)c3ccc([N+](=O)[O-])c(C)c3)c2)cc1OC | 55.6* | 6.3 | 5.9 | -11.0 | -8.8 | 18.7 | -25.3 | ·
O=C(C(=O)N1CCC(CNS(=O)(=O)c2ccccc2OC(F)(F)F)CC1)c1cc2ccccc2o1 | · | · | · | 38.2 | · | · | · | ·
CCCCCCc1cc2cc(S(=O)(=O)c3ccc(F)c(Cl)c3)c(=O)oc2cc1O | 98.2* | 21.8 | 19.8 | 13.4 | -2.8 | 9.2 | 92.3* | 27.6
CC(C)(C)OC(=O)[C@H](Cc1ccccc1)NC(=O)c1nc[nH]c1C(=O)N1CCN(C(=O)OC(C)(C)C)CC1 | 74.0* | 6.6 | -3.2 | -2.1 | 18.2 | 7.3 | 26.9 | ·
C/C=C/CSc1nc2c(c(=O)[nH]c(=O)n2C)n1CCC | 2.1 | 9.0 | -2.6 | · | -13.7 | 11.5 | · | ·
Cc1ccc(NC(=O)/C(C#N)=C/c2cn(CC(=O)NCc3ccco3)c3ccccc23)cc1C | 68.3* | 2.3 | 21.6 | -1.9 | 37.1 | 9.2 | 49.9* | 75.2*
COc1cc(-c2nc3ccc(N4CCN(C)CC4)cc3[nH]2)cc(OC)c1OC | 78.5* | 27.5 | -0.4 | -69.4 | -9.6 | -10.4 | 65.0* | 73.0*
COc1cc(C#Cc2c(-c3cncn3C)n(C)c3ccc(-c4cnc(N5CCOCC5)nc4)cc23)cc(OC)c1 | 80.9* | -0.3 | 15.5 | -95.7 | · | -25.8 | 14.2 | ·
CCSc1nsc(NC(=O)Nc2ccccc2F)n1 | -49.5 | -37.8 | 19.0 | -131.2 | 7.1 | 10.4 | · | ·
COc1ccc(Cl)cc1NC(=O)c1nnn(CC(=O)Nc2ccc(C)c(C)c2)c1N | 52.6* | -8.5 | · | -8.7 | -17.8 | 12.6 | 31.9 | ·
CCc1cc(C(=O)N2CCc3c([nH]c4ccccc34)C2c2ccc(OC)cc2F)no1 (stereo not drawn) | 83.3* | -1.9 | 12.0 | 32.0 | -24.7 | 0.6 | 85.0* | 34.5
Cc1cccc(N/C(N)=N/c2nc(CSc3ccc(Cl)cc3)cc(=O)[nH]2)c1 | 68.0* | 9.0 | 12.7 | -5.1 | 6.5 | · | 6.8 | ·
Cc1cc(C)cc(NC(=O)c2cnn(-c3ccccc3)c2C2CCNCC2)c1 | 2.8 | 4.0 | -7.2 | 8.6 | -2.9 | -19.8 | · | ·
Cc1ccc(S(=O)(=O)Nc2ccc3c(c2)C(=O)N([C@H](C)CO)C[C@H](C)[C@@H](CN(C)CC2CC2)OCCCC[C@@H](C)O3)cc1 | · | · | · | -6.0 | · | · | · | ·
